CYP2C19 inhib – inhibitors of human CYP2C19; P33261; CYP2C19 Supersomes, luciferin-H EGE luminescence, 30 min; inhibition, % at 5 µM; 96,000 compounds, 21% hits;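 active = CYP2C19 inhibition above a set limit at 5 µM in the primary screen, cut at about 50% in these data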
CYP2C9 inhib – blocks human cytochrome P450 2C9 | P11712 | CYP2C9 Supersomes, luciferin-H conversion, luminescence | inhibition, % at 5 µM | 96,000 compounds, 20% hits | AID 777;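 active = blocking of liver enzyme CYP2C9 beyond about 50% at 5 µM, limit read from the data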
CYP2C19 activ – increases human CYP2C19 enzyme activity; AID 1025; recombinant CYP2C19, luciferin-H EGE luminescence; stronger effect = higher value; 0 = fully inhibited enzyme, 1 = untreated enzyme; activation factor at 5 µM; 96,000 tested, under 10 active;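 active = activation factor of at least 2 at 5 µM in the primary screen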
CYP2C9 activ – activators of human CYP2C9. P11712. recombinant CYP2C9, luciferin-H conversion, luminescence; stronger effect = higher value; factor 1 = untreated enzyme, 0 = blocked. activation factor at 5 µM. 96,000 compounds, 1.4% hits. AID 1024;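 active = activation factor of 2 or more for CYP2C9 at a 5 µM dose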
Cav32 inh – blocks human Cav3.2 T-type calcium channel; O95180; Cav3.2-expressing cells, Fluo-4 calcium fluorescence FDSS; stronger effect = lower value; B-score at 10 µM; 100,000 compounds, 4% hits; AID 449739;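 active = single-dose well whose peak fluorescence ratio is a statistical outlier from its plate by either plate-standardised score or position-corrected B-score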
Large screens that a line does not name were inactive. Hits are enriched below; roughly 27% of the tested compounds scored in any of these assays.

O=C(Nc1ccncc1)c1cccc(F)c1	CYP2C19 inhib 56
COC(=O)c1ccc(NC(=O)CSc2n[nH]c(-c3ccncc3)n2)cc1	CYP2C9 inhib 95
CCOC(=O)Cn1c(C)c(Br)c(=O)c2cccc(C)c21	none
O=C(Nc1ccc2c(c1)OC1(CCCC1)O2)C1CC1	CYP2C19 inhib 88.2, CYP2C9 inhib 63.9
Cn1c(=O)c2c(nc(N3CCN(Cc4ccccc4)CC3)n2CCCc2ccccc2)n(C)c1=O	CYP2C19 inhib 68.1
Cc1cc(C)n2c(SCc3ccc(Cl)cc3Cl)nnc2n1	CYP2C19 inhib 70
c1ccc(Oc2cccc(CN3CCCCC3)c2)cc1	CYP2C19 inhib 50
COc1ccc(CCNc2oc(-c3ccc(OC)c(OC)c3)nc2C#N)cc1	CYP2C19 inhib 52.1, CYP2C9 inhib 53.0
CCOc1ccc(C(=O)/C=C/c2cn(CN3CCN(C)CC3)c3ccccc23)cc1	CYP2C19 inhib 62, CYP2C9 inhib 64
O=C1c2ccccc2C(=O)N1CCc1nc(-c2ccccn2)no1	none
O=C(COC(=O)CCCNC(=O)c1ccc(Cl)cc1)NCc1ccccc1Cl	CYP2C19 inhib 55.6, CYP2C9 inhib 70.0
COc1ccc(N2CCN(S(=O)(=O)c3cccc4cccnc34)CC2)cc1	CYP2C19 inhib 81.5, CYP2C9 activ 2.6
CCn1ncc(Br)c1C(=O)Nc1ccc(C(=O)OC(C)C)cc1	none
COc1ccc(C(=O)c2nc3c(n2O)CCCC3)cc1OC	none
CCN(CCCNC(=O)COc1cc(=O)n(C)c2ccccc12)c1cccc(C)c1	none
CCC1=NC(c2ccccc2OC)N(O)C1(C)C (stereo not drawn)	none
O=C(CN1C(=O)C2C3C=CC(C3)C2C1=O)N1CCc2ccccc2C1 (stereo not drawn)	none
O=C(OCn1nnc2ccccc2c1=O)c1cccnc1Cl	CYP2C19 inhib 59
CCN(Cc1ccncc1)S(=O)(=O)c1ccc(C(C)=O)cc1	CYP2C19 inhib 91, CYP2C9 inhib 87
CCCCCCSC1=C(C#N)C(c2ccc(C)o2)CC(=O)N1 (stereo not drawn)	none
CC(C)n1nnnc1SCC(=O)c1ccc2c(c1)OCCO2	CYP2C19 inhib 63
CCN(CC)S(=O)(=O)c1cc(C(=O)Nc2cccnc2)ccc1Cl	none
CCOC(=O)C1CCN(S(=O)(=O)Cc2ccccc2)C1=O (stereo not drawn)	CYP2C19 inhib 77
Cc1cc(C(=O)CSc2nc3ccc(Cl)cc3[nH]2)c(C)n1C	CYP2C19 inhib 94, CYP2C9 inhib 93
O=C(/C(=C/c1ccccc1)c1ccccc1)N1CCCCC1	CYP2C9 inhib 74
COc1ccccc1NC(=O)CN1C(=O)C2(OCCCO2)c2ccccc21	CYP2C19 inhib 80, CYP2C9 inhib 70
Cc1nc2ccccc2c(=O)n1/N=C/c1ccncc1	CYP2C19 inhib 76.4
COc1ccc(CCNS(=O)(=O)c2cccc3nsnc23)cc1OC	none (no result: CYP2C19 inhib, CYP2C9 inhib, CYP2C19 activ, CYP2C9 activ)
Cc1cccc(N2CCN(C(=O)CCNC(=O)Cn3ccc4ccccc4c3=O)CC2)c1C	none
CCN(CC)S(=O)(=O)c1ccc(N2CCCC2)c(C(=O)OCC(=O)/C(C#N)=C(\C)N)c1	CYP2C19 inhib 80.2, CYP2C9 inhib 81.7
CN(C)C(=O)Cn1c(SCC(=O)Nc2ccc3c(c2)OCO3)nc2ccccc21	none (no result: CYP2C19 inhib, CYP2C9 inhib, CYP2C19 activ, CYP2C9 activ)
Cc1ccc(-n2[nH]c(C)c(/C=N/n3c(C)nc4ccccc4c3=O)c2=O)cc1	CYP2C9 inhib 55.4
NC(=O)CSc1nnc(Cc2cccs2)n1C1CCCCC1	none
O=C(CCn1c(=O)c2ccccc2n(CC(=O)NC2CCCC2)c1=O)NCc1ccco1	CYP2C9 inhib 54
O=C(c1ccc2nc(N3CCCCC3)sc2c1)N1CCN(Cc2ccc3c(c2)OCO3)CC1	CYP2C19 inhib 88.7, CYP2C9 inhib 83.3, Cav32 inh -3.97
COc1ccc(S(=O)(=O)Nc2ccccc2C)cc1	CYP2C19 inhib 100, CYP2C9 inhib 51
CC(C)NC(=O)c1onc(CSc2cccc(Cl)c2)c1C(=O)O	CYP2C9 inhib 64
C=CCSc1nc(C)c2cc(C)cc(C)c2n1	none
CC(C)Cn1cnc2c1c(=O)n(CC(=O)Nc1ccc3c(c1)OCO3)c(=O)n2Cc1ccccc1	none
Cc1ccc(S(=O)(=O)Nc2c(C)nn(C)c2C)cc1	CYP2C19 inhib 79.4
CCOc1ccc(C(=O)N(C)C2CCS(=O)(=O)C2)cc1 (stereo not drawn)	none
COc1cccc(CSc2nnc(C(F)(F)F)n2Cc2ccc(F)cc2)c1	CYP2C9 inhib 61
NC(=O)c1c(NC(NC(=O)c2ccco2)(C(F)(F)F)C(F)(F)F)sc2c1CCCC2	none
Cc1cc(C)n(CC2CC(=O)N(c3ccc(Cl)c(Cl)c3)C2=O)n1 (stereo not drawn)	CYP2C19 inhib 99, CYP2C9 inhib 77
C#Cc1ccc([C@H]2C=C(C(=O)OCC=C)O[C@@H](OCCCCO)C2)cc1	none (no result: CYP2C19 inhib, CYP2C9 inhib, CYP2C19 activ, CYP2C9 activ)
COc1ccc2[nH]cc(C(=O)CN3CCN(C/C=C/c4ccccc4)CC3)c2c1	none
CCOC(=O)c1[nH]cc(-c2ccccc2)c1N1CCOCC1	CYP2C19 inhib 93
CN(CC(=O)Nc1ccc2c(c1)OCCO2)S(=O)(=O)c1ccc(Br)s1	CYP2C19 inhib 68, CYP2C9 inhib 64 (no result: Cav32 inh)
COc1ccc(Cn2cnc3c([N+](=O)[O-])c(C)c(C)cc32)cc1	CYP2C19 inhib 53.2, CYP2C9 inhib 59.1, Cav32 inh -6.18
Cc1ccc(S(=O)(=O)N/N=C\c2cc([N+](=O)[O-])ccc2Cl)cc1	CYP2C19 inhib 62
C=CCOc1ccc2c(c1)C(=NO)c1cc(OCC=C)ccc1-2	CYP2C9 inhib 82
COc1ccccc1C(=O)Nc1ccccc1C(=O)N1CCCC1	none
COc1cc(OC)cc(-c2cc(N)n(S(=O)(=O)Cc3ccccc3)n2)c1	CYP2C9 inhib 87
COc1ccc(CCNC(=O)COC(=O)c2cnccn2)cc1	none
Cc1ccc(CNC(=O)CCCn2c(=O)[nH]c3ccccc3c2=O)cc1	none
CCn1c(SCC(=O)c2ccc3c(c2)OCCO3)nnc1C(C)C	CYP2C19 inhib 94
Cc1cc(C(=O)CSc2nc3ccccc3o2)c(C)n1C1CC1	none
COC(=O)Cn1cnc2sc(C)c(S(=O)(=O)N3CCN(c4ccccc4OC)CC3)c2c1=O	CYP2C9 inhib 51
CCCn1c(-c2ccc(OC)cc2)nc2ccccc21	none
COc1ccccc1C(=O)Nc1nc(-c2ccc3c(c2)OCCO3)cs1	none (no result: CYP2C19 inhib, CYP2C9 inhib, CYP2C19 activ, CYP2C9 activ)
CCOC(=O)N1CCC(NC(=O)c2cnc3n(c2=O)CCS3)CC1	none (no result: CYP2C19 inhib, CYP2C9 inhib, CYP2C19 activ, CYP2C9 activ)
